Unmarked numbers belong to inactive results. Inconclusive results are not listed. Active and inactive are the calls of the source. Unless noted, calls follow the shape of the dose curve; as a rule, active = well fitted curve in the direction sought with a large enough effect in the repeat runs; inconclusive = weak or mixed curves; inactive = no such curve, though single readings can be large; an effect the other way counts as inactive or inconclusive.

The target of assay [1] is Progesterone receptor (Homo sapiens) (UniProt P06401). Put plainly: qHTS assay to identify small molecule agonists of the progesterone receptor (PR) signaling pathway (AID 1346784; calls by dose curve; also: nearly all actives have a fitted effect of over 30% in size). Put shortly: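 Using charcoal-stripped serum (2%) to limit endogenous steroids, PR-UAS-bla HEK 293T cells received compounds for 16 hr at 37C after 6 hr plating; beta-lactamase FRET fluorescence was recorded following 2 hr substrate loading at room temperature.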

Assay [2] has the same target. The assay is described as follows: qHTS assay to identify small molecule antagonists of the progesterone receptor (PR) signaling pathway (AID 1346795; active = well fitted inhibition curve with a large enough effect in the signal ratio in the repeat runs, not every such curve was filed as active; the % refers to the signal ratio). The essentials:
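Inhibition of R5020-induced (1 nM final) beta-lactamase reporter signal in PR-UAS-bla HEK293T cells was scored by FRET fluorescence after overnight (16 hr) compound treatment.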

The nature of assay [3]: qHTS assay to identify small molecule antagonists of the progesterone receptor (PR) signaling pathway - cell viability counter screen (AID 1346798). Also: series mostly up to about 92 µM; nearly all actives have a fitted effect of over 50% in size. The essentials: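 ATP content as viability readout: CellTiter-Glo luminescence, 30 min room temperature, in PR-UAS-bla HEK293T cells after 16 hr compound/R5020 treatment at 37C and 5% CO2.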
Assay [4] is described as follows: qHTS assay to identify small molecule agonists of the progesterone receptor (PR) signaling pathway - cell viability counter screen (AID 1346799; calls by dose curve; also: nearly all actives have a fitted effect of over 45% in size). The essentials:
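Cytotoxicity in PR-bla HEK293T cells: 16 h compound, 37C; CellTiter-Glo added post-FRET read; luminescence after 30 min RT.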

Assay [5] can be described thus: qHTS assay to identify small molecule antagonists of the TGF-beta/Smad signaling pathway - cell viability counter screen (AID 1346824). Also: nearly all actives have a fitted effect of over 50% in size. Put shortly: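 SBE-bla HEK 293T cells, incubated overnight, then compound plus 0.25 ng/mL TGF-beta1 (stock added) for 5 hr at 37 C. Viability was read in the same wells by CellTiter-Glo luminescence after 30 min at room temperature.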

Assay [6] in a line: qHTS assay to identify small molecule agonists of the TGF-beta/Smad signaling pathway (AID 1346859; active = well fitted activation curve with a large enough effect in the signal ratio in the repeat runs, not every such curve was filed as active; the % refers to the signal ratio; also: series mostly up to about 77 µM). The essentials:
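Stable Smad binding element-beta-lactamase HEK 293T cells; 5 hr compound exposure at 37 C under 5% CO2; 2 hr room-temperature substrate step; fluorescence excited at 405 nm, collected at 460 nm and 530 nm.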

Assay [7] deals with Thyrotropin-releasing hormone receptor (Homo sapiens) (UniProt P34981). Put plainly: qHTS assay to identify small molecule antagonists of the thyrotropin-releasing hormone receptor (TRHR) signaling pathway (AID 1346877; active = well fitted inhibition curve with a large enough effect in the repeat runs, not every such curve was filed as active; also: series mostly up to about 51 µM). Put shortly:
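HEK293/TRHR cells, 18 h, 37 °C; Ca2+ dye 2 h; cpd 5 min RT; TRH 1 nM final; fluorescence read 3 min, 1 s intervals; 15 concs, triplicate.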

The target is the same in assay [8]. The assay is described as follows: qHTS assay to identify small molecule agonists of the thyrotropin-releasing hormone receptor (TRHR) signaling pathway (AID 1346891; calls by dose curve;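 also: HEK293 cells expressing TRHR with calcium dye readout; series mostly up to about 58 µM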). Put shortly:
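In 1536-format, 1500 TRHR-Hek293 cells per well grew 18 h, took up calcium dye for 2 h at 37 °C, received compound, and were read kinetically; 15-point titrations, triplicates.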

Assay [9] can be described thus: Human pregnane X receptor (PXR) small molecule agonists, qHTS cell viability counter screen (AID 1346977). Also: nearly all actives have a fitted effect of over 50% in size. Put shortly:
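Readout is CellTiter-Fluor fluorescence from PXR-Luc HepG2 cells. Plated cells rested 5hr, then were treated with compounds for 24hr at 37C and 5% CO2, with reagent present during the last hour.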

Assay [10] in a line: Caspase-3/7 induction in HepG2 cells by small molecules, qHTS assay (AID 1346978). Also: nearly all actives have a fitted effect of over 15% in size. Put shortly:
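Wild-type HepG2 cells, 2,000/well, settled 5 hr at 37 C and 5% CO2, then compound-treated for 17 hr; caspase-3/7 activity read by luminescent Caspase-Glo 3/7 after 30 min at room temperature.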

Assay [11] is described as follows: Caspase-3/7 induction in CHO-K1 cells by small molecules, qHTS cell viability counter screen (AID 1346979). Also: nearly all actives have a fitted effect of over 35% in size. Put shortly: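 To flag cytotoxic compounds, treated CHO-K1 wild-type cells were given CellTiter-Fluor at 16hr and read fluorescently after 1hr at 37C; the caspase-3/7 luminescence was measured in these same wells.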
A short description of assay [12]: Caspase-3/7 induction in CHO-K1 cells by small molecules, qHTS assay (AID 1346980). Also: nearly all actives have a fitted effect of over 15% in size. Put shortly:
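Wild-type CHO-K1 cells exposed to compounds for 17hr at 37 C, 5% CO2. Caspase-3/7 activity then measured by Caspase-Glo 3/7 luminescence after 30min at room temperature.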

Assay [13] is described as follows: Caspase-3/7 induction in HepG2 cells by small molecules, qHTS cell viability counter screen (AID 1346981). Also: series mostly up to about 92 µM; nearly all actives have a fitted effect of over 30% in size. Put shortly: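 Fluorescence read-out of live-cell protease activity (CellTiter-Fluor) after 1 hr with reagent. This was measured in the same wells as the caspase-3/7 luminescence, on HepG2 cells exposed to DMSO-dissolved compounds for 16 hr at 37 C.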
The target of assay [14] is Nuclear receptor subfamily 1 group I member 2 (Homo sapiens) (UniProt O75469). The assay is described as follows: Human pregnane X receptor (PXR) small molecule agonists, qHTS assay (AID 1346982). Also: nearly all actives have a fitted effect of over 35% in size. Also: potency is read from the fitted curve at half-maximal effect. The essentials: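 HepG2 PXR-Luc reporter line, 5% charcoal-stripped FBS; 5 hr pre-incubation, compound (DMSO) 24 hr at 37 C/5% CO2; ONE-Glo 30 min RT; luminescence read-out.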

Assay [15] deals with Acetylcholinesterase (Homo sapiens) (UniProt P22303). Put plainly: Acetylcholinesterase (AChE) small molecule antagonists: colormetric cell-based qHTS assay (AID 1347395; calls by dose curve; also: nearly all actives have a fitted effect of over 30% in size). Put shortly:
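Neuroblastoma line SH-SY5Y supplied the enzyme; cells were preincubated with compound for 30 min at 37 C and 5% CO2. Acetylthiocholine with DTNB was then added for 90 min at 37 C, and thiocholine was measured by colour.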

For assay [16] the target is unchanged. Put plainly: Acetylcholinesterase (AChE) small molecule antagonists: enzyme-based qHTS assay (AID 1347397; calls by dose curve; also: nearly all actives have a fitted effect of over 55% in size). The following applies: Potency: AChE enzyme activity inhibition. Put shortly:
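Colorimetric DTNB read-out of thiocholine released from acetylthiocholine by recombinant human AChE (50 mU/mL as dispensed). Compounds were preincubated 30 min at RT before substrate/DTNB addition, with a 10 min RT reaction.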

Assay [17] can be described thus: qHTS assay to identify small molecule agonists of the TGF-beta/Smad signaling pathway - cell viability counter screen (AID 1346829). Also: top concentration of the series differs between compounds; nearly all actives have a fitted effect of over 45% in size. The essentials: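 Same-well cytotoxicity: CellTiter-Glo added after the 2 hr room-temperature beta-lactamase substrate step, luminescence measured 30 min later; cells had 5 hr of compound at 37 C.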
The target of assay [18] is Nuclear receptor subfamily 1 group I member 2 (Rattus norvegicus) (UniProt Q9R1A7). The assay is described as follows: Rat pregnane X receptor (rPXR) activation by small molecules, qHTS assay (AID 1346983). Also: nearly all actives have a fitted effect of over 20% in size. The following applies: rPXR luciferase reporter cells, One-Glo luminescence, 24 h; max activation: hits give high values. The essentials: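 Cell-based rPXR activation assay: rPXR cells, 2,000 per well, rested 5hr at 37 C, then exposed to compounds in DMSO for 24 hr at 37 C. Luciferase activity read by One-Glo luminescence after 30 min at room temperature.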

For assay [19], the target named is Nuclear receptor subfamily 1 group I member 2 (Homo sapiens) (UniProt O75469). The assay is described as follows: CYP3A4 induction through human pregnane X receptor (PXR) by small molecules, qHTS assay (AID 1346984). Also: nearly all actives have a fitted effect of over 40% in size. The essentials:
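HepG2-derived DPX-2 line carrying PXR plus a CYP3A4-promoter luciferase reporter; cells plated 5 hr, compound-exposed 24 hr at 37C. CYP3A4 activity probed with 3uM (final) Luciferin-IPA for 3hr, then luciferase read after One-Glo.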

Assay [20] has the same target. The assay is described as follows: Human pregnane X receptor (PXR) activation by small molecules, qHTS assay (AID 1346985). Also: nearly all actives have a fitted effect of over 40% in size. Put shortly:
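DPX-2 cells (HepG2 co-transfected with a PXR response element and a CYP3A4-promoter luciferase construct) were seeded at 2,000 per well, rested 5 hr at 37C, then exposed to DMSO-dissolved compounds for 24 hr. Activation was read as luciferase luminescence.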
% is scaled to controls: 0 for no effect and ±100 for the full control effect.

Acetylcholinesterase (Homo sapiens), sequence (P22303 whole entry, looked up): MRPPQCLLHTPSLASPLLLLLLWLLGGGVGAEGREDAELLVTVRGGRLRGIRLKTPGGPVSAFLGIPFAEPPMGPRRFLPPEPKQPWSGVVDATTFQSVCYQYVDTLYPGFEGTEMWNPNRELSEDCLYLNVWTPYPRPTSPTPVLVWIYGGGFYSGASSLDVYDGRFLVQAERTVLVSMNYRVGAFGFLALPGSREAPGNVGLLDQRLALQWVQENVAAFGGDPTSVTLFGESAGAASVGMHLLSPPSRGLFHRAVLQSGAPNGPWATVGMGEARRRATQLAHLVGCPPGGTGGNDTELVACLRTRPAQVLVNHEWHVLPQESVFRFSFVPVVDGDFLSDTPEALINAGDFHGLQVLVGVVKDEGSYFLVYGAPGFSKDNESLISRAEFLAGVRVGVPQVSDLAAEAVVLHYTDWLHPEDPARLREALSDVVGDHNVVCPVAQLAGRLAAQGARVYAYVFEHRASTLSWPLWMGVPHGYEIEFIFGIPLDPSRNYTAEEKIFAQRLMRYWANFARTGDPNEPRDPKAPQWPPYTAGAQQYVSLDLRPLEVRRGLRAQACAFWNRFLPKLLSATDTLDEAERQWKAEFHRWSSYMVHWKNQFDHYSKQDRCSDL
Progesterone receptor (Homo sapiens), sequence (P06401 whole entry, looked up): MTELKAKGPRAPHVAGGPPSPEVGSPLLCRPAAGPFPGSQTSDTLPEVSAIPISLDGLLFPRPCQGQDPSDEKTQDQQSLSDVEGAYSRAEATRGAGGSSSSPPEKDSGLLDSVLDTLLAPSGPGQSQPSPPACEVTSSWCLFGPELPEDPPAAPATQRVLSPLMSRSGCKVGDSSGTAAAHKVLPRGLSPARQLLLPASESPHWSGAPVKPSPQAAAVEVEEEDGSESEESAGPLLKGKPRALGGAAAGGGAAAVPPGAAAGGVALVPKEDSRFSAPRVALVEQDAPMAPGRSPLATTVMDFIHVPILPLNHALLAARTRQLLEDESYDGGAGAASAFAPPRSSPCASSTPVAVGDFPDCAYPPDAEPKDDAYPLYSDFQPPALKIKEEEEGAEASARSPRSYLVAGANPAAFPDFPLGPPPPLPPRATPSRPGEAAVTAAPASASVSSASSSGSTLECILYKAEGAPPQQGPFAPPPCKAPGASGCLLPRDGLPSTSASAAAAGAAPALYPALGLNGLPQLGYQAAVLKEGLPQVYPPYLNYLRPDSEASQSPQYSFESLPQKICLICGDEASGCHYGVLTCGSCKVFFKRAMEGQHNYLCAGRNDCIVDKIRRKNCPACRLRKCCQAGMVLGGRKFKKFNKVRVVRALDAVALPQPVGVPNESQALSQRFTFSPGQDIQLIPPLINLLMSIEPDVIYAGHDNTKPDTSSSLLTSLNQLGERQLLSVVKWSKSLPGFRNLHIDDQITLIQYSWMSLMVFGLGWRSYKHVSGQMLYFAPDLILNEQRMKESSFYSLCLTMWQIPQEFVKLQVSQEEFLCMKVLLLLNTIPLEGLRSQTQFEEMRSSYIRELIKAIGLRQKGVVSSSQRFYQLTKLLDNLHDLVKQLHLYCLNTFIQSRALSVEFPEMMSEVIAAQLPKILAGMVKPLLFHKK
Nuclear receptor subfamily 1 group I member 2 (Homo sapiens), sequence (O75469 whole entry, looked up): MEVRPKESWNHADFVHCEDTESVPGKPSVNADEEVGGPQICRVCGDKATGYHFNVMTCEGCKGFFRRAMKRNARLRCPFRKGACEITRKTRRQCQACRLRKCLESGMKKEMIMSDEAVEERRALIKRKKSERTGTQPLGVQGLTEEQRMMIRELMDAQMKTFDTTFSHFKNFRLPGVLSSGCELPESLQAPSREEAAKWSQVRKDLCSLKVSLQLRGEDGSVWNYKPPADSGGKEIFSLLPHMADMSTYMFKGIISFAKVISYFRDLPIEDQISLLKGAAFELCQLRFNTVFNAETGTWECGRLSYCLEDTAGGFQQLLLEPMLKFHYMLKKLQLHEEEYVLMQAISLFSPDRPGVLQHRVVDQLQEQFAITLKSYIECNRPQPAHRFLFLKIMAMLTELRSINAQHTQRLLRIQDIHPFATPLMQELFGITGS
Thyrotropin-releasing hormone receptor (Homo sapiens), sequence (P34981 whole entry, looked up): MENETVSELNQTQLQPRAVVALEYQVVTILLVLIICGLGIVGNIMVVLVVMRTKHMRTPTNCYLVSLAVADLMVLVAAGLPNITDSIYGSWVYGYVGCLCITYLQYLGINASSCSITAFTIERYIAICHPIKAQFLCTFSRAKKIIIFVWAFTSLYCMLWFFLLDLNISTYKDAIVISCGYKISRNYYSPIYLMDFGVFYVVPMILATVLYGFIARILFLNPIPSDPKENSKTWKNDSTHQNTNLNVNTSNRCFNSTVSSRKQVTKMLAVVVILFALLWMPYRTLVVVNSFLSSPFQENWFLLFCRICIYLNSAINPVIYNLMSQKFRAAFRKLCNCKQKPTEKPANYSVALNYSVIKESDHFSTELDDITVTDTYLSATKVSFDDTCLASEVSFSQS
Nuclear receptor subfamily 1 group I member 2 (Rattus norvegicus), sequence (Q9R1A7 whole entry, looked up): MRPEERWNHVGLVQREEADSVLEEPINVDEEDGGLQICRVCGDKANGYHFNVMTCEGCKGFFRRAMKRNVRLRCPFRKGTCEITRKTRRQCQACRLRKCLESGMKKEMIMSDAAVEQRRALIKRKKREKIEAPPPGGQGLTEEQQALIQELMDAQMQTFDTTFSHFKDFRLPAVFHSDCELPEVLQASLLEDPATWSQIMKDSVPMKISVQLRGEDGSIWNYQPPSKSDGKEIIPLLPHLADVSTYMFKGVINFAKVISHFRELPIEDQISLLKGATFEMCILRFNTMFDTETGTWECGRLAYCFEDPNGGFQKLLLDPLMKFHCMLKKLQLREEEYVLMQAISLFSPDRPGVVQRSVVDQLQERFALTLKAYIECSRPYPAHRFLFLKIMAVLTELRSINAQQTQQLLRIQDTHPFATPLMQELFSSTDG

For `Cc1cc(C)c(C(=O)P(=O)(C(=O)c2c(C)cc(C)cc2C)c2ccccc2)c(C)c1`, the Potency entry in assay [1], in [2], in assay [3], in [4], in [5] and in assay [9] was “inactive” throughout. Moreover, the Potency result in assay [10], in assay [11], in [12], in assay [13], in [15] and in assay [16] was “inactive” each time. Further, the molecule was called inactive in [6], in assay [7] and in [8]. In addition, the Potency in assay [14] is 24.3 µM (active).
For `CNC(=O)Oc1cccc(C(C)C)c1`, the Potency entry in [1], in [2], in assay [3], in [4], in assay [9] and in [10] was “inactive” in each case. The Potency entry in assay [11], in assay [12] and in assay [13] was “inactive” throughout. Besides, the molecule was classed as inactive in [17], in [6], in assay [7] and in assay [8].
In the case of `CC(C)CC(N(C)C)C1(c2ccc(Cl)cc2)CCC1` (configuration not stated), the Potency entry in [1], in assay [2], in [3], in [5], in assay [9] and in assay [10] was “inactive” in each case. The Potency result in assay [11], in assay [12], in assay [13], in assay [14], in assay [19] and in [20] was “inactive” each time. The molecule was classed as inactive in assay [17], in [6], in assay [7] and in assay [8]. Also, the max activation in assay [18] was -2.56%.
As to `O=c1oc2ccccc2c(O)c1C1CCCc2ccccc21` (configuration not stated), the Potency result in assay [1], in assay [2], in assay [3], in assay [5], in [9] and in assay [10] was “inactive” each time. Also, the Potency entry in assay [11], in assay [12], in assay [13], in assay [15] and in [16] was “inactive” throughout. Further, the outcome in [17], in assay [6], in assay [7] and in assay [8] was inactive.
`Nc1cnn(-c2ccccc2)c(=O)c1Cl`: the Potency result in [1], in [2], in assay [3], in assay [5], in assay [9] and in assay [10] was “inactive” throughout. Moreover, the Potency entry in [11], in assay [12], in [13], in [14] and in [16] was “inactive” each time. Besides, the call in assay [17], in assay [6], in assay [7] and in [8] was inactive.
Turning to `NC(=O)O`, the Potency result in assay [1], in [2], in assay [3], in assay [4], in [9] and in assay [10] was “inactive” in each case. The Potency result in assay [11], in [12], in assay [14], in assay [15] and in assay [16] was “inactive” throughout. Besides, the molecule was called inactive in assay [17], in [6], in [7] and in assay [8].
With `CCSC(=O)N(CC)C1CCCCC1`, the Potency entry in assay [1], in assay [2], in [3], in [5], in assay [9] and in assay [10] was “inactive” each time. The Potency result in assay [11], in [12], in [14], in assay [15] and in [16] was “inactive” each time. The molecule was classed as inactive in assay [17], in [6], in [7] and in assay [8].
`Clc1ccccc1N1CCNCC1`: the Potency entry in assay [1], in [2], in assay [3], in assay [5], in assay [9] and in assay [10] was “inactive” throughout. Besides, the Potency entry in assay [11], in assay [12], in assay [13], in assay [14], in assay [15] and in [16] was “inactive” each time. Moreover, the result in assay [17], in assay [6], in assay [7] and in [8] was inactive.

The record behind these values is PubChem BioAssay (Tox21).
